# Activity calls are given as the source filed them. Unless noted, no rule for the calls is given here.
# Assays:
# [1] = resazurin metabolic signal in HepG2 cells – cell-based, resazurin fluorescence, 24 h, PK04 Diversity Set, profiling panel (AID 1172); conditions: HepG2 viability, higher = more signal
# [2] = budding yeast growth changes without added modifier – OD600, strain BY4716, 24 h, basal condition, primary screen (AID 1173); conditions: S. cerevisiae BY4716 growth, OD600, 24 h; higher = more signal, called active from +8 up or from −8 down
# [3] = viability profiling in MM1S myeloma cells – cell-based, resazurin fluorescence, basal, 24 h, PK04 Diversity Set, profiling panel (AID 1174); conditions: higher = more signal, called active from +8 up or from −8 down;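 also: MM1S multiple myeloma cell line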
# [4] = biological target: Dihydroorotate dehydrogenase (quinone), mitochondrial (Plasmodium falciparum (isolate 3D7)) (UniProt Q08210); assay: inhibition of P. falciparum DHODH – biochemical, C-terminal His tag, absorbance 600 nm, primary screen (AID 1175); conditions: PfDHODH enzyme, DCIP absorbance 600 nm; higher = more signal, called active from +8 up or from −8 down;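 also: recombinant parasite enzyme with a five histidine tag at its C terminus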
# [5] = inhibition of PAO1 biofilm formation – strain PAO1, LB-PBS medium, absorbance 600 nm, primary screen (AID 1176); conditions: P. aeruginosa PAO1 growth/biofilm, A600, 12 h; higher = more signal
# [6] = growth modulation of vineyard yeast isolate – strain RM11-1a, OD600, basal, 24 h, primary screen (AID 1177);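 also: cultures grown under basal conditions with no added stressor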; conditions: S. cerevisiae RM11-1a growth, OD600, 24 h; higher = more signal, called active from +8 up or from −8 down
# [7] = growth of efflux-deficient E. coli DRC39 – strain DRC39, OD650, 24 h, E. coli filamentation inducers, primary screen (AID 1178);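 also: growth measured as culture turbidity by optical density at 650 nm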; conditions: E. coli DRC39 acrAB, higher = more signal, called active from +8 up or from −8 down
# [8] = growth of efflux-deficient E. coli DRC39 – strain DRC39, OD650, 48 h, E. coli filamentation inducers, primary screen (AID 1179);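 also: screen aims at cell division blockers that make cells filament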; conditions: E. coli DRC39 delta-acrAB growth, higher = more signal, called active from +8 up or from −8 down
# [9] = viability profiling in RPMI8226 myeloma cells – cell-based, resazurin fluorescence, basal, 24 h, PK04 Diversity Set, profiling panel (AID 1180); conditions: higher = more signal;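 also: RPMI8826 multiple myeloma cell line at 5000 cells per well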
# [10] = biological target: E3 ubiquitin-protein ligase XIAP (Homo sapiens) (UniProt P98170); assay: small molecules binding XIAP protein – biophysical, small-molecule microarray, fluorescence 635 nm, primary screen (AID 1181); conditions: higher = more signal;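 also: score merges 667 nm emission and signal to noise over triplicate slides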
# [11] = tested on: XIP peptide (Xip251-270) binding; assay: XIP fragment 251-270 binding compounds – biochemical, small-molecule microarray, fluorescence 635/667 nm, 0.1 µg/mL protein, primary screen (AID 1182); conditions: fluorescent protein binding, 635 nm, higher = more signal, called active from +8 up or from −8 down
# [12] = tested on: XIP peptide (Xip251-270); assay: compounds binding XIP fragment 251-270 – biochemical, small-molecule microarray, fluorescence 635/667 nm, 0.5 µg/mL protein, primary screen (AID 1183); conditions: fluorescence 635 nm, higher = more signal
# [13] = blood-stage malaria parasite viability loss – strain 3D7, DAPI fluorescence, 100 nL, primary screen (AID 1184);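 also: parasites grown inside human red blood cells in medium with human serum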; conditions: P. falciparum 3D7 growth, 3 d, higher = more signal
# [14] = biological target: Homeobox protein Hox-A13 (Mus musculus) (UniProt Q62424); assay: disruptors of Hoxa13 oligonucleotide interaction – biochemical, fluorescence polarization, labeled oligonucleotide, primary screen (AID 1185); conditions: Hoxa13:DNA binding, 15 min, higher = more signal, called active from +8 up or from −8 down
# Chain of Homeobox protein Hox-A13 (Mus musculus) (Q62424 whole entry, looked up): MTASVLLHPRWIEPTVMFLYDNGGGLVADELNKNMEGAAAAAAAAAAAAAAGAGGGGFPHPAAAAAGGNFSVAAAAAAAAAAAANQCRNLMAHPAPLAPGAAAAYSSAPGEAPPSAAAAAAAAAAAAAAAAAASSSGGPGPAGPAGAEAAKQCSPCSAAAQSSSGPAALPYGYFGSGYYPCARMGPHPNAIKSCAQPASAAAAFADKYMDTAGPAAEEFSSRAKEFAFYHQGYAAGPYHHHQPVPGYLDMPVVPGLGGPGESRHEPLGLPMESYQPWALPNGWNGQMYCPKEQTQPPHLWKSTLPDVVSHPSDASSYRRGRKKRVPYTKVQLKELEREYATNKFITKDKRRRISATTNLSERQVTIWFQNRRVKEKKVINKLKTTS
# Chain of E3 ubiquitin-protein ligase XIAP (Homo sapiens) (P98170 whole entry, looked up, the tested form may be a part): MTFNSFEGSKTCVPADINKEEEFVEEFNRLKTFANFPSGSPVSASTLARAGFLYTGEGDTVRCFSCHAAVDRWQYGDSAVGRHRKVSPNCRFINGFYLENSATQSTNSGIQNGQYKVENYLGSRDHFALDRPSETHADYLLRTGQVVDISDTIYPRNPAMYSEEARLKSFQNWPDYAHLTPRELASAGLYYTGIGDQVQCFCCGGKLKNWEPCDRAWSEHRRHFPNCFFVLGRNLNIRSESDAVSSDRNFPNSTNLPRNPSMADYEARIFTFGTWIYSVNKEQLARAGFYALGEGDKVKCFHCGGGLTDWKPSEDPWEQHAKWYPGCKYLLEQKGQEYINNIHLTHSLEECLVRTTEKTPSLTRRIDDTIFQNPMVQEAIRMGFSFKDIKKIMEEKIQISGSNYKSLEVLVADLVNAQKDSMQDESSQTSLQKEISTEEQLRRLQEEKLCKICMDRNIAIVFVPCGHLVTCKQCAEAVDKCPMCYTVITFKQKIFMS
# Chain of Dihydroorotate dehydrogenase (quinone), mitochondrial (Plasmodium falciparum (isolate 3D7)) (Q08210 whole entry, looked up): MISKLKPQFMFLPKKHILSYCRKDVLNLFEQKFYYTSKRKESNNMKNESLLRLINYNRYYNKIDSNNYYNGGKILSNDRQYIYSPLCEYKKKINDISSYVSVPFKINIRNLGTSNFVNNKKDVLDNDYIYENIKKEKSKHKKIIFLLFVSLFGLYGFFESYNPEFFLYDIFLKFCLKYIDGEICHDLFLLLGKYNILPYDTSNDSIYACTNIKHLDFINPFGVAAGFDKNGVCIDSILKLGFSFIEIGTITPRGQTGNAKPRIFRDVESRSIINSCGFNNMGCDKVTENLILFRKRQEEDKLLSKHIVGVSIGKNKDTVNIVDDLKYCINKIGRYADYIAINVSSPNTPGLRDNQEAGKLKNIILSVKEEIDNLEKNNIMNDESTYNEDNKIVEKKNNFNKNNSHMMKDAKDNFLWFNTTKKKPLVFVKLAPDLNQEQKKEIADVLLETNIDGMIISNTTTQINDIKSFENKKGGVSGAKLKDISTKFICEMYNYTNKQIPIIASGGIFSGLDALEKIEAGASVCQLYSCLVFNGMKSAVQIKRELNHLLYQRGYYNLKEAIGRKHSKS
SMILES,z-score [1],z-score [2],z-score [3],composite z-score [4],z-score [5],z-score [6],z-score [7],z-score [8],z-score [9],composite z-score [10],composite z-score [11],composite z-score [12],z-score [13],z-score [14]
O=C1C[C@@H](O)[C@@H](O)[C@@H]2[C@@H]3C(=O)N(c4ccc(F)cc4F)C(=O)[C@@H]3CC[C@@H]12,0.685,0.461 (inactive),0.491 (inactive),0.374 (inactive),-0.626 (inactive),-0.584 (inactive),-0.385 (inactive),-0.302 (inactive),0.481,-0.0735,0.0164 (inactive),-0.0741,0.452,-0.595 (inactive)
CC(C)=CCCC(C)=CCON=C1C[C@@H](O)[C@@H](O)[C@@H]2[C@@H]3C(=O)N(C[C@@H]4CCCO4)C(=O)[C@@H]3CC[C@@H]12,0.502,-0.242 (inactive),-0.041 (inactive),-0.111 (inactive),-0.261 (inactive),0.348 (inactive),0.122 (inactive),0.511 (inactive),0.424,-0.264,0.0561 (inactive),0.539,1.55,0.264 (inactive)
CCN1C(=O)[C@H]2[C@H]3[C@H](O)[C@H](O)CC(=NOC[C@@H](C)[C@H](OCc4ccccc4)C(C)C)[C@@H]3CC[C@H]2C1=O,-0.725,-4.63 (inactive),-0.959 (inactive),-0.613 (inactive),0.0525 (inactive),-0.134 (inactive),1.03 (inactive),0.992 (inactive),-0.989,-0.0599,0.185 (inactive),0.757,0.605,-6.43 (inactive)
CCCCc1nc2c(c3c1C[C@H](C)OC3)CN(CCC(C)C)CC2,-0.165,-2.07 (inactive),0.431 (inactive),-0.847 (inactive),0.332 (inactive),-0.674 (inactive),0.56 (inactive),-0.104 (inactive),1.2,0.0133,0.172 (inactive),0.715,-0.522,-5.63 (inactive)
COCCNC(=O)OCC1CCCC2(CC(OC(=O)NCCc3ccc(F)cc3)CC(CCC(=O)N[C@@H](C)C(=O)OC)O2)O1 (some centres not stated),0.864,-0.183 (inactive),0.899 (inactive),-0.0746 (inactive),0.262 (inactive),0.684 (inactive),0.963 (inactive),1.16 (inactive),1.07,-0.216,0.417 (inactive),0.579,-1.82,-3.44 (inactive)
CC(CCN1CCc2nc(-c3ccccc3)c(-c3ccccc3)cc2C1)=NOC(C)CN1CCCCc2nc(C)c(C)cc21 (configuration not stated),-0.0429,-2.52 (inactive),-1.07 (inactive),0.187 (inactive),0.347 (inactive),-0.609 (inactive),0.789 (inactive),-0.702 (inactive),-0.747,-0.0651,0.685 (inactive),0.312,0.0201,-4.25 (inactive)
CC(C)CON=C1C[C@@H](O)[C@@H](O)[C@@H]2[C@@H]3C(=O)N([C@@H](C)c4ccccc4)C(=O)[C@@H]3CC[C@H]12,0.0096,-1.45 (inactive),-0.0393 (inactive),-0.0804 (inactive),0.07 (inactive),0.351 (inactive),0.595 (inactive),0.675 (inactive),0.333,-0.166,-0.0093 (inactive),0.402,0.529,0.0364 (inactive)
CC(=O)OC[C@H]1O[C@@H](ON=C(C)CCN2CCc3nc(-c4ccccc4)c(-c4ccccc4)cc3C2)[C@H](OC(C)=O)[C@@H](OC(C)=O)[C@@H]1OC(C)=O,-0.182,-0.909 (inactive),-0.653 (inactive),-0.24 (inactive),0.0039 (inactive),-0.127 (inactive),-1.11 (inactive),-2.14 (inactive),-0.323,0.0819,0.0113 (inactive),0.71,-1.08,-5.05 (inactive)
CCOC(=O)[C@H](Cc1ccccc1)NC(=O)CCC1CC(OC(=O)NCCc2ccc(F)cc2)CC2(CCCC(COC(=O)NCC(c3ccccc3)c3ccccc3)O2)O1 (some centres not stated),0.506,0.167 (inactive),-0.874 (inactive),-0.219 (inactive),0.0494 (inactive),0.509 (inactive),0.565 (inactive),-0.563 (inactive),0.489,-0.161,-0.295 (inactive),0.651,-1.39,-4.95 (inactive)
CO[C@@H]1COC(=O)CC=C[C@@H](C)[C@@H]2C=C[C@H](O)[C@@H](COC(=O)CCC[C@H]1C)O2,0.696,-1.19 (inactive),0.492 (inactive),-0.24 (inactive),-0.95 (inactive),-0.725 (inactive),0.118 (inactive),-0.195 (inactive),0.401,-0.12,0.0426 (inactive),0.152,0.149,-0.262 (inactive)
CC(C)[C@@H](OCc1ccccc1)[C@H](C)C=NO[C@H](C)c1cn([C@H](CO)Cc2ccccc2)nn1,-1.01,-3.51 (inactive),-2.02 (inactive),-0.926 (inactive),-0.324 (inactive),-2.3 (inactive),-0.0325 (inactive),-0.0205 (inactive),-1.67,-0.0287,-0.2 (inactive),0.353,0.325,-4.42 (inactive)
C[C@H]1Cc2c(-c3ccccc3)nc3c(c2CO1)CN(CCOc1ccccc1)CC3,-0.33,-1.97 (inactive),0.0723 (inactive),-0.0439 (inactive),1.17 (inactive),0.671 (inactive),1.67 (inactive),-0.176 (inactive),0.678,-0.0599,0.15 (inactive),0.771,1.18,-5.41 (inactive)
COc1ccc(COC(=O)NN=C2C[C@@H](O)[C@@H](O)[C@@H]3[C@@H]4C(=O)N(c5ccc(F)cc5F)C(=O)[C@@H]4CC[C@@H]23)cc1,0.631,0.64 (inactive),0.527 (inactive),0.0922 (inactive),-0.176 (inactive),0.968 (inactive),0.583 (inactive),0.644 (inactive),0.635,-0.173,-0.413 (inactive),-0.0386,-0.351,-3.33 (inactive)
CO[C@@H]1COC(=O)CCC[C@@H](C)[C@H](OC)COC(=O)[C@H](Cc2ccccc2)NC(=O)CC=C[C@H]1C,0.229,-0.987 (inactive),-0.15 (inactive),0.615 (inactive),-0.291 (inactive),0.926 (inactive),0.024 (inactive),0.407 (inactive),1.05,0.0155,0.0232 (inactive),-0.282,-1.34,-3.5 (inactive)
O=C1C[C@@H](O)[C@@H](O)[C@@H]2[C@@H]3C(=O)N(C4CCCCC4)C(=O)[C@@H]3CC[C@H]12,0.513,0.44 (inactive),-0.122 (inactive),0.349 (inactive),-0.319 (inactive),-0.247 (inactive),-0.0543 (inactive),-0.292 (inactive),0.288,-0.0454,-0.149 (inactive),0.349,0.266,0.34 (inactive)
CC(CCN1CCc2nc(-c3ccccc3)c(-c3ccccc3)cc2C1)=NO[C@H](C)c1cn([C@@H]2COC[C@H]2O)nn1,-0.233,-0.799 (inactive),-0.869 (inactive),-0.0119 (inactive),0.408 (inactive),-0.462 (inactive),0.532 (inactive),0.705 (inactive),-0.639,0.063,-0.378 (inactive),0.175,0.429,-5.45 (inactive)
CO[C@@H]1COC(=O)[C@H](C)NC(=O)[C@@H](C)COC(=O)CCC[C@H]1C,0.868,0.0728 (inactive),-0.516 (inactive),-0.926 (inactive),-0.892 (inactive),0.0233 (inactive),0.277 (inactive),-0.297 (inactive),-0.0734,-0.153,0.144 (inactive),0.652,-0.0339,-2.16 (inactive)
CO[C@H]1COC(=O)CC=C[C@H](C)[C@@H](NS(=O)(=O)c2ccc(C)cc2)COC(=O)CC=C[C@@H]1C,0.55,-1.66 (inactive),-0.31 (inactive),-2.98 (inactive),-0.573 (inactive),-4.14 (inactive),-0.721 (inactive),-1.03 (inactive),-0.203,-0.255,-0.116 (inactive),0.0878,-0.648,1.31 (inactive)
